In the supplement of paper PMC10849652:
About 8,800 targets were measured; listed, in parts, are those with a hit and a random draw of the rest. About 0.5% of all pairs of compound and target were hits.

Key:
Test in all cases: log2 fold change, soluble protein after heating vs DMSO (PISA); higher = thermal stabilisation; K562 lysate, 10 uM; active = over 0.2 and 3.5 SD of the protein, either way, in both replicates (recomputed)
[1] = compound: C1=CC2=NC=CN=C2C=C1/C=C/3\C(=O)NC(=O)S3
Method in brief: (§1)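 Quantification was by TMTpro 16plex LC-MS/MS with equalised channel sums, applied to the supernatant after 21,000xg for 90 min. Samples were crude K562 extract at 1 mg/mL protein in PBS pH 7.4 with 1 mM MgCl2, treated with 10 μM compound for 30 min, heated for 3 min across 48°C-58°C, pooled and brought to 0.5% NP-40 at 4°C. Values are log-two fold changes in thermal stability relative to solvent controls, from duplicates.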

[2] = compound: C1CCN(C1)C(=O)NC2=CC=CC(=C2)NC3=NC=C(C(=N3)NCCC4=CN=CN4)Br
Method in brief: as §1

[3] = compound: C1CN(CCC1(CC2=CC=C(C=C2)Cl)N)C3=NC=NC4=C3C=CN4
Method in brief: as §1

[4] = compound: C#Cc1cccc(Nc2ncnc3cc(OCCOC)c(OCCOC)cc23)c1 [erlotinib]
Method in brief: as §1

[5] = compound: C/C(=N\NC(=O)C1=CC(=CC=C1)S(=O)(=O)N2CCOCC2)/C3=C(C=CC(=C3)Cl)O
Method in brief: as §1

[6] = compound: C1=CC(=CC=C1C2=NC3=C(N2)C=C(C=C3)C(=O)N)OC4=CC=C(C=C4)Cl
Method in brief: as §1

[7] = compound: C1=CC2=C(C=CC(=C2)/C=C\3/C(=O)NC(=NCC4=CC=CS4)S3)N=C1
Method in brief: as §1

[8] = compound: C1=CC=C(C=C1)C2=NC(=C(N2)C3=CC=NC=C3)C4=CC(=C(C=C4)Cl)O
Method in brief: as §1

[9] = compound: C1=CC=C2C(=C1)C3=NNC4=CC=CC(=C43)C2=O
Method in brief: as §1

[10] = compound: C1COCCN1CCN2C3=CC=CC=C3N=C2NC(=O)C4=CC(=CC=C4)[N+](=O)[O-] [IRAK-1-4 Inhibitor I]
Method in brief: as §1

Measured: log2 fold change

CSRP2 (UniProt Q16527)
Chain of UniProt Q16527 (Q16527 whole entry, looked up): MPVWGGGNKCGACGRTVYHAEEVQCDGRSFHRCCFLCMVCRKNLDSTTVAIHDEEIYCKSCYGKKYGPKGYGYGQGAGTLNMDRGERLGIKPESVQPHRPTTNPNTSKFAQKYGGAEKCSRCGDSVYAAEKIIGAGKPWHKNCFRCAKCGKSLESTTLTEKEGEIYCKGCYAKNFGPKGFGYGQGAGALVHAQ
inactive: [1] -0.097 | [2] 0.043 | [3] -0.003

CNK3/IPCEF1 isoform 2 (UniProt G9CGD6)
inactive: [4] 0.065 | [5] -0.008 | [6] 0.038 | [7] -0.082 | [8] -0.051 | [9] 0.053 | [2] 0.014 | [3] -0.048 | [10] 0.105

COL12A1 (UniProt Q99715)
Chain of UniProt Q99715 (Q99715 whole entry, looked up): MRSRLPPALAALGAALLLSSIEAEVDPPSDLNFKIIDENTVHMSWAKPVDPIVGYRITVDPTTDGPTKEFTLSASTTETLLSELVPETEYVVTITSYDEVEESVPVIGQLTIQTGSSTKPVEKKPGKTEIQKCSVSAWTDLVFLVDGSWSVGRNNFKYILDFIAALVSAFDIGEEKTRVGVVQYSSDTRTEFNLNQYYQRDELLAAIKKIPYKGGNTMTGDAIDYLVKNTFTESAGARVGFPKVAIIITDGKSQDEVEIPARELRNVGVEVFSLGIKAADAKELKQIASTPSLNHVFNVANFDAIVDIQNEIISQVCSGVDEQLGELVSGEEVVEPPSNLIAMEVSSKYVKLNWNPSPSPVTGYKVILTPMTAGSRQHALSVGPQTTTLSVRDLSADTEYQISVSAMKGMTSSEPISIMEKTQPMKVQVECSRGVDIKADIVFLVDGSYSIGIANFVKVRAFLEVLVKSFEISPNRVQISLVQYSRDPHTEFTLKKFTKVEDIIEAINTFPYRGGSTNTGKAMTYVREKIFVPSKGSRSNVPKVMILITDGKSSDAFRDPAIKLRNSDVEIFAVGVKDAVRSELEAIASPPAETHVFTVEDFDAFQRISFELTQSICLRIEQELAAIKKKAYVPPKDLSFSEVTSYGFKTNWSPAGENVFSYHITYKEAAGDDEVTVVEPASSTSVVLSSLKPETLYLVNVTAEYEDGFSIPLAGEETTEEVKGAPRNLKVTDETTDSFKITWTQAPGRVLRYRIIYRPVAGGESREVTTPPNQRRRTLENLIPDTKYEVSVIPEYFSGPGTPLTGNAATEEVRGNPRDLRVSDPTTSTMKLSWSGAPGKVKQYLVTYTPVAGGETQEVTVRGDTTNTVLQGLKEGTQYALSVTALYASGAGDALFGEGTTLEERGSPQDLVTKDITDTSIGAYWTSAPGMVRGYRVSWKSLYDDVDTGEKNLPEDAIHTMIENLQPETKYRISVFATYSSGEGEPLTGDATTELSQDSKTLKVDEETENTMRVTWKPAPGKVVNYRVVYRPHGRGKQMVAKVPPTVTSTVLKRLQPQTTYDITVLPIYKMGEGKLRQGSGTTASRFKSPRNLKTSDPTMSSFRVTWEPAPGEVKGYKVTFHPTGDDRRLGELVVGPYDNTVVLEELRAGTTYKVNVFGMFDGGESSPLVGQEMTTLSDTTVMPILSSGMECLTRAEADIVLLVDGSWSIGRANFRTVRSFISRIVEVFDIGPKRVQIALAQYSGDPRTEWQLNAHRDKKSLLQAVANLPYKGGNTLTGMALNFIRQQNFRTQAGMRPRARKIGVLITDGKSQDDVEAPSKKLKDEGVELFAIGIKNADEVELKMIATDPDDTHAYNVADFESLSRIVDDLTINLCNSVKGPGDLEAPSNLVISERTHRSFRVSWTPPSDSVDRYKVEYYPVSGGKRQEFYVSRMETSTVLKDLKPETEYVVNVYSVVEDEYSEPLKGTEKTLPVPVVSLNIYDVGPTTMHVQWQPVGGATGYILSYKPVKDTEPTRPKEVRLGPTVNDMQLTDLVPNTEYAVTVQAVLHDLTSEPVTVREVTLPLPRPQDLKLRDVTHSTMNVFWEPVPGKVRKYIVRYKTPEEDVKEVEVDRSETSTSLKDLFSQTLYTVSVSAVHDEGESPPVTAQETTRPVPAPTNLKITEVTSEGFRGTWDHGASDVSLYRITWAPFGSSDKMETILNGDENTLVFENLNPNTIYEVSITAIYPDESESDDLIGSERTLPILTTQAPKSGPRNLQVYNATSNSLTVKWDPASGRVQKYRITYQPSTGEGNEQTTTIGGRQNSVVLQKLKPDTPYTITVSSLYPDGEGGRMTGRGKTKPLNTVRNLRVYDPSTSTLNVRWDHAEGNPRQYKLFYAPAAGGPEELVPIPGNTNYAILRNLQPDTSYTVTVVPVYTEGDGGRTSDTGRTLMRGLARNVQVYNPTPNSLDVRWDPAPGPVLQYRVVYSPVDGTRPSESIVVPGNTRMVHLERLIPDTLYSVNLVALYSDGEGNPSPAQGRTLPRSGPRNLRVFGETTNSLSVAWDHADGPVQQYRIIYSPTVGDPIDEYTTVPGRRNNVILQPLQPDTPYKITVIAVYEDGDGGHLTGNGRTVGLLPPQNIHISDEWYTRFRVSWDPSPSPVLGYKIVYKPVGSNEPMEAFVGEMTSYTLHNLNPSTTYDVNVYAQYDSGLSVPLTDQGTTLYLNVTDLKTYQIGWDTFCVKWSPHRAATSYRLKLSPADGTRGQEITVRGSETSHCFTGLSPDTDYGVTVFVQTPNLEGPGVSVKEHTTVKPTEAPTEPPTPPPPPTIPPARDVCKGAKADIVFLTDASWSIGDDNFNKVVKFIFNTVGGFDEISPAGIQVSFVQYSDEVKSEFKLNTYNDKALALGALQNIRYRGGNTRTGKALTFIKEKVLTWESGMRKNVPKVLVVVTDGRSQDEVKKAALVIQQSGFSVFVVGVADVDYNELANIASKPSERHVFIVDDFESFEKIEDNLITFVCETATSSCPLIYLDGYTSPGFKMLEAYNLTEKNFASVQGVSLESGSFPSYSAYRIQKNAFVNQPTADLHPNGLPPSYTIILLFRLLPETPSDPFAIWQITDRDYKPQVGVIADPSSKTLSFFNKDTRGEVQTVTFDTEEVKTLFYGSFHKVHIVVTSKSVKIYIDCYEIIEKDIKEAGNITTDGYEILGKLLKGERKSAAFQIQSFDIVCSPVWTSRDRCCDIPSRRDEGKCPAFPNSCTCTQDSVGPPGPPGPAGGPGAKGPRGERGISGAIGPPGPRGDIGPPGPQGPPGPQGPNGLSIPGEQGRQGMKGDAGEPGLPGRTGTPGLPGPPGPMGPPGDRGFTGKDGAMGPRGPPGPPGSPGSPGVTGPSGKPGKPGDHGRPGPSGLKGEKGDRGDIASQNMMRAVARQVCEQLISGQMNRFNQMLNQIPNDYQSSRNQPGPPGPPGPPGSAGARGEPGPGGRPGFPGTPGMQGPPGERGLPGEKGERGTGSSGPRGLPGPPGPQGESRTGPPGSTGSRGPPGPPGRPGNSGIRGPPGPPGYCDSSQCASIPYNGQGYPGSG
inactive: [4] -0.016 | [5] -0.009 | [6] 0.01 | [7] -0.008 | [9] -0.053 | [2] 0.059 | [3] 0.065

DALRD3 (UniProt Q5D0E6)
inactive: [4] 0.034 | [5] 0.152 | [6] 0.05 | [7] -0.413 | [9] 0.021 | [2] 0.031 | [3] -0.068

CSDE1 isoform 3 (UniProt O75534)
inactive: [1] 0.13 | [8] 0.027 | [10] -0.011

CHEK2 (UniProt O96017)
inactive: [4] -0.042 | [5] -0.006 | [7] 0.05 | [1] 0.053 | [8] 0.018 | [9] 0.148 | [2] 0.11 | [3] -0.035 | [10] -0.031

DESI2 (UniProt Q9BSY9)
Chain of UniProt Q9BSY9 (Q9BSY9 whole entry, looked up): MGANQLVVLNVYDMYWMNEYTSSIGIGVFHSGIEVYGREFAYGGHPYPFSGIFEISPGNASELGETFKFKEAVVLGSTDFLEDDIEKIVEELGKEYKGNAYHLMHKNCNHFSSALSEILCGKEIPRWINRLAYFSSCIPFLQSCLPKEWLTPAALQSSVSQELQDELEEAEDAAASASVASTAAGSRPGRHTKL
inactive: [5] 0.195 | [7] -0.043 | [9] 0.119 | [2] 0.002 | [3] 0.067

CXCL14 (UniProt O95715)
Chain of UniProt O95715 (O95715 whole entry, looked up): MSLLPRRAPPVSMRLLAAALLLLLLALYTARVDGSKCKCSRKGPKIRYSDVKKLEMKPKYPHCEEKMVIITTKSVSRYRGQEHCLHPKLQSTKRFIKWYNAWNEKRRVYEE
inactive: [5] 0.119 | [7] -0.094 | [1] -0.09 | [9] -0.268 | [2] -0.444 | [3] 0.119

CLASP1 isoform 4 (UniProt Q7Z460)
inactive: [4] 0.199 | [5] -0.041 | [6] 0.04 | [7] -0.262 | [9] -0.029

CSNK1A1 isoform 3 (UniProt P48729)
inactive: [8] -0.006 | [10] 0.088

COL6A3 (UniProt P12111)
inactive: [4] -0.101 | [6] 0.14 | [1] -0.232 | [8] -0.108 | [10] -0.071

CLASP2 (UniProt O75122)
inactive: [5] -0.114 | [7] 0.12 | [1] -0.225 | [8] -0.044 | [9] -0.059 | [2] 0 | [3] 0.023 | [10] -0.017

CYP4V2 (UniProt Q6ZWL3)
Chain of UniProt Q6ZWL3 (Q6ZWL3 whole entry, looked up): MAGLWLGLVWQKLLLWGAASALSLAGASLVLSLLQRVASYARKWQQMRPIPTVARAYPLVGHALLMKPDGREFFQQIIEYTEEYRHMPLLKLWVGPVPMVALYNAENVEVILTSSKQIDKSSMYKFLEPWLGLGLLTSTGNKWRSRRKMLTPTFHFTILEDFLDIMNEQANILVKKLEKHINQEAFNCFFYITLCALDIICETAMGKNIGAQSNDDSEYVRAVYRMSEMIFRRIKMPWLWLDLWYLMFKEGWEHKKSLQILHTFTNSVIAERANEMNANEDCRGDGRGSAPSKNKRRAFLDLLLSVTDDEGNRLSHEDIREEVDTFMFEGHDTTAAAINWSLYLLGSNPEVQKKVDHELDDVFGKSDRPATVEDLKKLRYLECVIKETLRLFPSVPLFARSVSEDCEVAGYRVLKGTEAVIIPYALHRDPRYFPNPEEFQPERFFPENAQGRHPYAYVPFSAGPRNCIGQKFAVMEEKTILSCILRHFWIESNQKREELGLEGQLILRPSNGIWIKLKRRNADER
inactive: [4] -0.07 | [6] 0.014 | [1] 0.126 | [8] 0.099 | [10] 0.074

CUX1 isoform 2 (UniProt Q13948)
Chain of UniProt Q13948 (Q13948 whole entry, looked up): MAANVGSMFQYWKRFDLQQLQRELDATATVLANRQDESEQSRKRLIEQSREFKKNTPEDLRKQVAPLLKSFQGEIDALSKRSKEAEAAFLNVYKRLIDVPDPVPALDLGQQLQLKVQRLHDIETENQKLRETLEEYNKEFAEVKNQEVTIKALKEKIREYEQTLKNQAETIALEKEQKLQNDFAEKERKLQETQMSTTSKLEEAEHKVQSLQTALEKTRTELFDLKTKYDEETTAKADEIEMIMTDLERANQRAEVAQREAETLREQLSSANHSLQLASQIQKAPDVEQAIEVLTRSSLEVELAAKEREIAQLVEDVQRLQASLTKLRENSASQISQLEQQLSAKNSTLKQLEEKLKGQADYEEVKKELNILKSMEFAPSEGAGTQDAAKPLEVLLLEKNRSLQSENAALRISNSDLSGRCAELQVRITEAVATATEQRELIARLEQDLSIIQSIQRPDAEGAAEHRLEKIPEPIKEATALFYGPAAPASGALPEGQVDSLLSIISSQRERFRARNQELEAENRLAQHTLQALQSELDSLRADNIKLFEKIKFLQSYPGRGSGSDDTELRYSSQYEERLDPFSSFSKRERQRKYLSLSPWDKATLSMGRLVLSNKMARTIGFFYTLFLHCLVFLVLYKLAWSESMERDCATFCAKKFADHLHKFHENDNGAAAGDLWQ
inactive: [4] -0.029 | [5] -0.003 | [6] -0.229 | [7] 0.034 | [8] -0.011 | [9] 0.02 | [2] -0.015 | [3] -0.008 | [10] 0.029

CIC (UniProt I3L1Q4)
inactive: [1] -0.03

CINP isoform 3 (UniProt Q9BW66)
Chain of UniProt Q9BW66 (Q9BW66 whole entry, looked up): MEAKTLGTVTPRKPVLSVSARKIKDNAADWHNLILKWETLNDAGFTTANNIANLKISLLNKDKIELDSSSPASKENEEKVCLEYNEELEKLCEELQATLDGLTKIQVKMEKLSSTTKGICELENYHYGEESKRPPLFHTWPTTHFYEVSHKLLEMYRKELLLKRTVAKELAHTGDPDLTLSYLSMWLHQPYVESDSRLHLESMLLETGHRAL
inactive: [5] 0.016 | [7] 0.015 | [1] -0.015 | [8] 0.081 | [9] -0.102 | [2] -0.015 | [3] -0.056 | [10] 0.074

COPS9 (UniProt Q8WXC6)
Chain of UniProt Q8WXC6 (Q8WXC6 whole entry, looked up): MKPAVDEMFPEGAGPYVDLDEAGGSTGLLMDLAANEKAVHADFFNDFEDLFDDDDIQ
inactive: [4] -0.01 | [6] -0.362 | [8] 0.081 | [10] -0.371
